# Compound activity (PubChem BioAssay)
# The list is not random: actives were taken first. Their share in the collection is about 1.4%.
# Giardia FBPA inh-1: blocks Giardia fructose-bisphosphate aldolase activity; purified Giardia FBPA; Potency, µM (titrated, usually from 59.6 µM), inactives show at the top dose activity, negative = inhibition, hits mostly inhibitors; 290,000 tested, 0.71% active; A8B2U2; further: nearly all actives have a fitted effect of over 55% in size
#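 40 nM FBPA preincubated 10 min at RT with compound (up to 57.5 uM final), then substrate plus GAPDH/TPI/NAD/arsenate coupling and diaphorase/resazurin added. Fluorescence read after 20 min at RT, 525/598 nm.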
# LmPK inhibitor: inhibitors of Leishmania mexicana pyruvate kinase. Q27686. purified LmPK, Kinase-Glo ATP luminescence, 1 h. Potency, µM (series often up to 57.5 µM), without a hit: at the top dose activity change, negative = inhibition, usual class: inhibitors. 290,000 tested, 0.37% active
#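 Kinase-Glo luminescence read after 1 h RT reaction of 0.1 nM LmPK with 0.5 mM PEP and 0.1 mM ADP. Activity scaled between uninhibited and enzyme-free controls.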
# TbPYK inhibitor: T. brucei pyruvate kinase inhibition. Q57TT1. TbPYK enzyme, Kinase-Glo Plus ATP luminescence, 45 min. Potency, µM (titrated, usually from 76.8 µM), for inactives: top-dose activity, negative = inhibition, hits mostly inhibitors. 410,000 tested, 0.12% active; further: nearly all actives have a fitted effect of over 50% in size
#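 Glycolytic pyruvate kinase of T. brucei was incubated with substrate, test compound and 130 uM ADP for 45 minutes at room temperature. Luminescent Kinase-Glo Plus signal was measured after 10 minutes.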
# AmpC inh no detg: inhibitors of E. coli AmpC beta-lactamase without detergent; P00811; AmpC nitrocefin hydrolysis, absorbance 480 nm, 0.0001% Triton; 330,000 tested, 0.52% active; Potency, µM (doses to about 57.1 µM), for the others: at the top dose activity change, negative = inhibition, actives largely listed as inhibitors;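 further: plate controls were no compound for no effect and no enzyme for full effect; nearly all actives have a fitted effect of over 20% in size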
# Target sequence (P00811 whole entry, looked up): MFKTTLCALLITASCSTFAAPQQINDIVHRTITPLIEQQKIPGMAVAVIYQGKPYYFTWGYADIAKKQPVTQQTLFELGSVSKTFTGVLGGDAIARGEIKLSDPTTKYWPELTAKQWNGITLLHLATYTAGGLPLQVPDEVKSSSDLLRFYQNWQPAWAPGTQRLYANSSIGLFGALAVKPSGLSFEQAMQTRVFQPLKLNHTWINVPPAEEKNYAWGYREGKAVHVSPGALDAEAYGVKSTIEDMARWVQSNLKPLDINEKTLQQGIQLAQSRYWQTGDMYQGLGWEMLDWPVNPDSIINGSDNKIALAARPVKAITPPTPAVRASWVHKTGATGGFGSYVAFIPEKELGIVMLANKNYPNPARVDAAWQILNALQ
#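 AmpC (5.3 nM in the dispensed reagent) in 20 mM phosphate pH 7.0 with 0.01% (detergent screen) or 0.0001% Triton X-100 was preincubated with compounds for 15 min at room temperature. Nitrocefin was then added from an 800 uM solution, and hydrolysis was followed at 480 nm.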
# RE007 growth inh: less growth of the S. pombe RE007 Vpr strain | 360,000 tested, 0.21% active | Potency, µM (doses to about 92.2 µM), inactives show top-dose activity change, negative = less growth, actives largely listed as inhibitors | S. pombe RE007 Vpr strain, BacTiter-Glo ATP luminescence, 24 h | AID 651644; active means well fitted falling curve with a large enough effect; inconclusive means small, poorly fitted or top-dose-only effect; inactive means no such curve, though single readings can be large or run the other way; further: nearly all actives have a fitted effect of over 50% in size
#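 Fission yeast RE007 carrying one integrated HIV-1 vpr copy, seeded at OD 0.01 in PMG+AL medium with 23 nL pinned compound. Grown 24 h at 30 degrees; viability read by BacTiter-Glo luminescence after 5 min.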
# AmpC detergent: AmpC beta-lactamase inhibition with detergent present; P00811; AmpC hydrolysis of nitrocefin, absorbance 480 nm, 0.01% Triton; Potency, µM (doses to about 114 µM), for the others: at the highest dose activity change, negative = inhibition, usual class: inhibitors; 370,000 tested, 0.041% active;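 further: 0% = no-compound wells and -100% = no-enzyme wells; nearly all actives have a fitted effect of over 25% in size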
#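 AmpC (5.3 nM in the dispensed reagent) in 20 mM phosphate pH 7.0 with 0.01% (detergent screen) or 0.0001% Triton X-100 was preincubated with compounds for 15 min at room temperature. Nitrocefin was then added from an 800 uM solution, and hydrolysis was followed at 480 nm.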
# Giardia growth: inhibitors of Giardia lamblia growth; shares compounds with Giardia FBPA inh-1; Giardia lamblia trophozoite growth inhibition; Potency, µM (series often up to 57.5 µM), for the others: at the top dose activity change, negative = inhibition, actives largely listed as inhibitors; 1,500 tested, 5% active; AID 2785;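 further: trophozoites exposed to compound for 48 h at 37 °C; nearly all actives have a fitted effect of over 70% in size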
# Mammalian tox: toxic to mammalian cells in Giardia aldolase counter-screen; shares compounds with Giardia FBPA inh-1; mammalian cell viability counter-screen, qHTS; Potency, µM (doses to about 57.5 µM), for the others: top-dose viability change, negative = toxicity, actives largely listed as inhibitors; 1,500 tested, 4% active; AID 2786;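 further: Chinese hamster ovary cells used as mammalian cytotoxicity surrogate; viability measured as cellular ATP by luminescence; compound exposure lasted 48 h before reading; nearly all actives have a fitted effect of over 60% in size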
# Giardia FBPA inh-2: confirmation of Giardia fructose-bisphosphate aldolase inhibitors; shares compounds with Giardia FBPA inh-1; purified Giardia aldolase enzyme activity, qHTS; Potency, µM (doses to about 57.5 µM), without a hit: top-dose activity change, negative = inhibition, actives largely listed as inhibitors; 1,500 tested, 5% active; AID 2787; further: nearly all actives have a fitted effect of over 45% in size
# Rabbit aldolase: blocks rabbit muscle aldolase in Giardia aldolase selectivity test; AID 2794; Rabbit muscle FBPA enzyme inhibition, selectivity counter-screen; 1,500 tested, 4% active; shares compounds with Giardia FBPA inh-1; Potency, µM (highest dose often 57.5 µM), for the others: at the highest dose activity, negative = inhibition, hits mostly inhibitors; further: nearly all actives have a fitted effect of over 60% in size
# GAPDH counter: counter-screen for Giardia aldolase inhibitors: GAPDH coupling enzyme. shares compounds with Giardia FBPA inh-1. GAPDH coupling enzyme counterscreen, biochemical, qHTS. Potency, µM (titrated, usually from 57.5 µM), for the others: at the highest dose activity change, negative = inhibition, usual class: inhibitors. 1,500 tested, 6% active. AID 2795; further: nearly all actives have a fitted effect of over 55% in size
# Numbers without * were called inactive; u = inconclusive; x = not tested or not shown; [ ] = another dose, or the depositor's remark. Unless noted, the call rests on the fitted dose curve; in most records, active means well fitted curve in the direction sought with a large enough effect; inconclusive means small, poorly fitted or top-dose-only effect, or another doubt; inactive means no such curve, though single readings can be large; an effect the other way counts as inactive or inconclusive. Unless noted, on the % scale 0 is the no-effect control and ±100 the full control effect; potency means the concentration at half of the fitted maximal effect.
SMILES,Giardia FBPA inh-1,LmPK inhibitor,TbPYK inhibitor,AmpC inh no detg,RE007 growth inh,AmpC detergent,Giardia growth,Mammalian tox,Giardia FBPA inh-2,Rabbit aldolase,GAPDH counter
Cc1csc(NC(=S)NC(=O)c2ccccc2)n1,7.9µM*,-11%,0%,-35%,-13%,u,u,50µM*,-5%,-7%,-7%
CCN1CCN(C(=S)c2ccc(Br)cc2)CC1,x,-1%,u,1%,4%,-10%,x,x,x,x,x
O=S(=O)(Nc1ccc(Cl)cc1)c1ccc(N2CCOCC2)c(NC(=S)NCCN2CCOCC2)c1,5µM*,-2%,u,41%,-20%,-11%,-1%[38.3 µM],3%,u,40µM*,40µM*
CCOC(=O)C1CCCN(CC(=O)c2ccc(F)cc2)C1 (stereo not drawn),16µM*,0%,3%,-15%,-6%,-2%,5%,5%,4%,5%,17%
CCOC(=O)c1ccn(-c2nc(-c3cccc(OC)c3)cc(C(F)(F)F)n2)n1,x,x,1%,x,x,2%,x,x,x,x,x
Brc1ccc2nc(SCCOc3ccccc3)[nH]c2c1,x,x,1%,x,x,-1%,x,x,x,x,x
Cc1[nH]c2ccccc2c1/C=N/Nc1nncn1N,13µM*,-1%,-5%,-12%,1%,5%,-12%,-19%,u,u,-27%
COC(=O)c1c(SCC(=O)Nc2ccccc2OC)[nH]c2ccccc2c1=O,x,x,-6%,x,x,-2%,x,x,x,x,x
O=C(NCCn1cc(SCc2ccc(F)cc2)c2ccccc21)c1cccs1,x,x,0%,x,x,4%,x,x,x,x,x
N#C/C(=N/Nc1ccc(OC(F)(F)F)cc1)C(N)=S,0%,-5%,-3%,-33%,28%,-6%,x,x,x,x,x
CCOc1ccc(N2CSC3=C(C#N)C(c4ccco4)CC(=O)N3C2)cc1 (stereo not drawn),7.9µM*,5%,-6%,-29%,-2%,2%,44%,-3%,u,u,u
CC(=O)C[C@H]1[C@H](O[C@H]2[C@H](OC(C)C(=O)N[C@@H](C)C(=O)N[C@H](CCC(=O)N[C@@H](CCCCN)C(=O)N[C@H](C)C(=O)O)C(N)=O)[C@@H](NC(=O)O)C(O)O[C@@H]2CO)O[C@H](CO)[C@@H](O)[C@@H]1O (stereo partly drawn),x,x,-5%,x,x,x,x,x,x,x,x
CN(C)C(=O)c1ccc(NC(=O)Cn2nnnc2-c2ccccc2F)cc1,x,x,3%,x,x,16%,x,x,x,x,x
COc1ccc(-c2cc(-c3ccc(OC)c(OC)c3)n[nH]2)c(O)c1,5%,3%,-5%,9%,-11%,-12%,x,x,x,x,x
N#Cc1c(-c2ccc(F)cc2)cc(-c2ccccc2)nc1SCC(=O)NCC(=O)O,7.1µM*,1%,-19%,15%,17%,-7%,21%[38.3 µM],15%,-2%,6%,15%
